In ChEMBL document CHEMBL3988442, “University of Dundee, Small-Polar-MMV Screening Library” (2021) one finds Percent Effect data, which are given here for ten molecules.

Common to all, as to set-up: scale not given: direction of the effect not stated beside the values
Assay [1] concerns the target Protein translocase subunit SecA (Escherichia coli (strain K12)) (UniProt P10408). Kind of assay: Assay to Identify E. coli SecA ATPase Inhibitors. Conditions: 30 µM. The format is functional.
Assay [2] concerns the target T1, Ubiquitin-activating enzyme e1, putative (Leishmania donovani (strain BPK282A1)) (UniProt E9BSI1).
T1 sequence (whole entry): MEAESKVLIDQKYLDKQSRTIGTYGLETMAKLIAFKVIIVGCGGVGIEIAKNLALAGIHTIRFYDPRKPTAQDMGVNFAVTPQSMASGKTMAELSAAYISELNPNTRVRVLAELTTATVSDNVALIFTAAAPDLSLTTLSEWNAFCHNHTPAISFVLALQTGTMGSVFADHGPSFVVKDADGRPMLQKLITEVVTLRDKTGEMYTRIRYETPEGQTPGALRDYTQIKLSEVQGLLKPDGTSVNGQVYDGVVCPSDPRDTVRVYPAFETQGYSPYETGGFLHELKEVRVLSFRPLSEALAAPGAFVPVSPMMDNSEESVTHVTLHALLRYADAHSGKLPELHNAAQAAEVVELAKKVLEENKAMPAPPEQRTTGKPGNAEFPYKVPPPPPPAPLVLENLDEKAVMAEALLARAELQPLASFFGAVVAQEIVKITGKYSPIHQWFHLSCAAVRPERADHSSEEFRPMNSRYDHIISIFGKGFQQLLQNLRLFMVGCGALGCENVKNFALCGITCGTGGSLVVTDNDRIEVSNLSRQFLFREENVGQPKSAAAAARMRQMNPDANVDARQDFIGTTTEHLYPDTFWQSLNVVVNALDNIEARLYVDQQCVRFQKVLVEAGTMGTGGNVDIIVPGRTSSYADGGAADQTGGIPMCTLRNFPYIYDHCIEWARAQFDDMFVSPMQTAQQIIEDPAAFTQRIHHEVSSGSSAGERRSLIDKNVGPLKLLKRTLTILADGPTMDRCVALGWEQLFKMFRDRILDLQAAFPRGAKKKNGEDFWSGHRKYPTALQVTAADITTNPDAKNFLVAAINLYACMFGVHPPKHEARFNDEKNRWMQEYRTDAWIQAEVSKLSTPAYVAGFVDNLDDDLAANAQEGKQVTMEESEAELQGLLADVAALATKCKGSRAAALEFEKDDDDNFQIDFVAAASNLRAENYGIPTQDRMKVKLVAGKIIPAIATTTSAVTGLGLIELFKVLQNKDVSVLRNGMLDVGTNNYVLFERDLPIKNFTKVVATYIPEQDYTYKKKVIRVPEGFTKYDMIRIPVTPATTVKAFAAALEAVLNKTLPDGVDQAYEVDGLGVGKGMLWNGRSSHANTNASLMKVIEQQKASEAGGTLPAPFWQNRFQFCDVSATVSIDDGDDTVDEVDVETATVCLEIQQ
Kind of assay: Leishmania donovani Ubiquitin Activating Enzyme (LdE1). The format is functional. Conditions: 30 µM.

Assay [3] has as its target AMP-activated protein kinase, AMPK (Homo sapiens) (UniProt P54646+O43741+P54619+Q9UGJ0+Q9Y478+Q13131+Q9UGI9). In words: AMP-dependent Kinase enzyme assay. An in vitro enzyme assay that detects ADP turnover that is directly proportional to AMPK activity. This uses naive AMPK that is activated during the assay with MK-8722. The format is functional. Conditions: 30 µM.
Assay [4] addresses Sialic acid-binding Ig-like lectin 9 (Homo sapiens) (UniProt Q9Y336). In words: Hs-Siglec9 ALPHAscreen SOP 20170721. Conditions: 10 µM.
Assay [5] concerns Trypanosoma cruzi. Kind of assay: Trypanosoma cruzi phosphomannomutase and mannose-1-phosphate guanylyltransferase assay. Type of assay: functional. Conditions: 10 µM.
In assay [6] the target is T2, Arginase-2, mitochondrial (Homo sapiens) (UniProt P78540).
T2 sequence (whole entry): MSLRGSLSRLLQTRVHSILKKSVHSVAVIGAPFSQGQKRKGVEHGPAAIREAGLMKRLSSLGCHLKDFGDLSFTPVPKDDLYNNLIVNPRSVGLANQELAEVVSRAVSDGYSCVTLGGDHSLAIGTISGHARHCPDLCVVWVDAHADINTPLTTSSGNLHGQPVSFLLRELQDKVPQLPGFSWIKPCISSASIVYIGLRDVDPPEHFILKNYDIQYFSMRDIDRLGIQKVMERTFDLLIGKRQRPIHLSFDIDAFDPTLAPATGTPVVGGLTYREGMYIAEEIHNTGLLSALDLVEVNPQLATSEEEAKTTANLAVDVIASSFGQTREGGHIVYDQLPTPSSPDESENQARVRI
Kind of assay: in vitro enzyme assay to detect the production of urea directly proportional to the activity of Arginase II. Also: in the data most compounds retested in dose-response had high values. The format is functional. Conditions: 33.3 µM.

Assay [7] has as its target T3, Proteasome subunit beta (Trypanosoma cruzi) (UniProt O96673).
T3 sequence (whole entry): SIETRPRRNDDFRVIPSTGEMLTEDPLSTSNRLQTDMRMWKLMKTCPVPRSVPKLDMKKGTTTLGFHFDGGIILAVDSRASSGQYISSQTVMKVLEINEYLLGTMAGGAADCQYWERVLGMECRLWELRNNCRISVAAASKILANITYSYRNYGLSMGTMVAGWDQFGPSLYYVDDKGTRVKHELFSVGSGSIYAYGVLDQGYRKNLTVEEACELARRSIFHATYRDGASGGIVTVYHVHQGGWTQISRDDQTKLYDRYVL
Kind of assay: Trypanosoma cruzi proteasome chymotrypsin-like activity (TcProtChymo) assay. Also: in the data most compounds retested in dose-response had high values. The format is functional. Conditions: 9.37 µM.

The species named for assay [8] is Homo sapiens. In words: To identify inhibition of the IFN signalling (Jak-Stat) pathway via expression of an eGFP reporter gene under the control of an IFN-stimulated response element (ISRE) containing MxA promoter. Type of assay: functional. Conditions: 30 µM.
For assay [9], the target named is T4, Tyrosyl-tRNA synthetase, putative (Trypanosoma cruzi (strain CL Brener)) (UniProt Q4DSP6).
T4 sequence (whole entry): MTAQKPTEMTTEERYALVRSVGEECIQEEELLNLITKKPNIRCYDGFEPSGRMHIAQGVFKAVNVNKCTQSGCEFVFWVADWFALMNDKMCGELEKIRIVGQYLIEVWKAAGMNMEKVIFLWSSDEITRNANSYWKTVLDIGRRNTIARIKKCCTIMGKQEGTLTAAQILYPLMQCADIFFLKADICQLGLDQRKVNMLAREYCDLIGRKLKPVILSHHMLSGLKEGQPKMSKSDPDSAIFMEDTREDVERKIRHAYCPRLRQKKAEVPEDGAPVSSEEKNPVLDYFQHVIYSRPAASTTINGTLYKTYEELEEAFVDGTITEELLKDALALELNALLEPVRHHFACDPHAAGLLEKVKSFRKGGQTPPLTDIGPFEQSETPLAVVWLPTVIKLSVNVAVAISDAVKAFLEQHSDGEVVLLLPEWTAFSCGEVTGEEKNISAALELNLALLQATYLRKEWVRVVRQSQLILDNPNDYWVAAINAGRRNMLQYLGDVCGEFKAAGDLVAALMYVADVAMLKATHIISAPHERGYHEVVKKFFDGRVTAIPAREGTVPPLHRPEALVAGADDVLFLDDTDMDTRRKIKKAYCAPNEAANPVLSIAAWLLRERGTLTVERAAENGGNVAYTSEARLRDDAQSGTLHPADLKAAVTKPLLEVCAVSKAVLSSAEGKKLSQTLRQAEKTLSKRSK
Kind of assay: Trypanosoma cruzi tyrosyl tRNA synthetase (TcYRS) _High Tyrosine SOP. Also: in the data most compounds retested in dose-response had high values. Type of assay: functional. Conditions: 30 µM.

Assay [10] concerns the target T4, Tyrosyl-tRNA synthetase, putative (Trypanosoma cruzi (strain CL Brener)). Kind of assay: Trypanosoma cruzi tyrosyl tRNA synthetase (TcYRS) SOP. The format is functional. Conditions: 30 µM.
In assay [11] the target is Chromo domain-containing protein 1 (Saccharomyces cerevisiae (strain ATCC 204508 / S288c) (Baker's yeast)) (UniProt P32657). In words: ScCHD-1 Enzyme Inhibition Assay. Also: in the data most compounds retested in dose-response had high values. Type of assay: functional. Conditions: 30 µM.

For some assays here: Potency and affinity values are given separately.

Chromo domain-containing protein 1 (Saccharomyces cerevisiae (strain ATCC 204508 / S288c) (Baker's yeast)), sequence (P32657 whole entry, the tested form may be a part): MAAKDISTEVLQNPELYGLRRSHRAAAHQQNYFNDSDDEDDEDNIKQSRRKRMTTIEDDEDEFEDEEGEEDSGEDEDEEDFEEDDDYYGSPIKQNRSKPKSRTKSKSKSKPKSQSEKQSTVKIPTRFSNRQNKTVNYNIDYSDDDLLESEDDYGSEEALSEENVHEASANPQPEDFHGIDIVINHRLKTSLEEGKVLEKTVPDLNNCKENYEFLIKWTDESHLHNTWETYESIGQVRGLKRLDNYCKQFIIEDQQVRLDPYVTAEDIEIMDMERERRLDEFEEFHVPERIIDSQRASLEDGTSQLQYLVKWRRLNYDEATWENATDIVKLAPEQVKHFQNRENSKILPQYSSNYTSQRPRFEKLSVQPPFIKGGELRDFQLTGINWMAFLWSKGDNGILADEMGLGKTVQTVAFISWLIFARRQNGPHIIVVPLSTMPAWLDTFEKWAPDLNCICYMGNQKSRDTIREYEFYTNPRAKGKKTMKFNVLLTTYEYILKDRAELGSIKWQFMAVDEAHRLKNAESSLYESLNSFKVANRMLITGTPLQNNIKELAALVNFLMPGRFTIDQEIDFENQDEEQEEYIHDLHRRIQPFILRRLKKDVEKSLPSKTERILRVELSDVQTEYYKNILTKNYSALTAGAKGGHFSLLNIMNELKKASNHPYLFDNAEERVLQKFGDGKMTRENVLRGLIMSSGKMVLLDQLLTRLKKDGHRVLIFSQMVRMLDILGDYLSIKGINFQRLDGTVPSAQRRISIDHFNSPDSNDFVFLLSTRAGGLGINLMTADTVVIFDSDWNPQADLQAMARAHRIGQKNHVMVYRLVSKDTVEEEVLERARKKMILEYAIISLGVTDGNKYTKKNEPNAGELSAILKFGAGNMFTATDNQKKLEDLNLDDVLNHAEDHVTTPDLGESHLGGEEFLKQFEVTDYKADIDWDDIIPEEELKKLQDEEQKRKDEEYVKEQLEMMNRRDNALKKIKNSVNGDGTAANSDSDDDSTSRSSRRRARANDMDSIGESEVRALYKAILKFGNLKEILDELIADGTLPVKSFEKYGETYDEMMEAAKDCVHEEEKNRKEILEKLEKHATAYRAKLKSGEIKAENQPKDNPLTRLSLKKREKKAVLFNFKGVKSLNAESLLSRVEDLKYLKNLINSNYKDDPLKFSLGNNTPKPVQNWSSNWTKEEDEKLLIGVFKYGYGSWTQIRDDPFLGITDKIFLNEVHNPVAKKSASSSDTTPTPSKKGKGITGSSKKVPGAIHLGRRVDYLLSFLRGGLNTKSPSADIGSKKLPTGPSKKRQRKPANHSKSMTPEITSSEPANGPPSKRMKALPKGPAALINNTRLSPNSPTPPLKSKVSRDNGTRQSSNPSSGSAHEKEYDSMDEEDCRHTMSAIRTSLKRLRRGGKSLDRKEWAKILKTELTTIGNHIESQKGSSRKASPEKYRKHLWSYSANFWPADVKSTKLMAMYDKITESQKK
Sialic acid-binding Ig-like lectin 9 (Homo sapiens), sequence (Q9Y336 whole entry): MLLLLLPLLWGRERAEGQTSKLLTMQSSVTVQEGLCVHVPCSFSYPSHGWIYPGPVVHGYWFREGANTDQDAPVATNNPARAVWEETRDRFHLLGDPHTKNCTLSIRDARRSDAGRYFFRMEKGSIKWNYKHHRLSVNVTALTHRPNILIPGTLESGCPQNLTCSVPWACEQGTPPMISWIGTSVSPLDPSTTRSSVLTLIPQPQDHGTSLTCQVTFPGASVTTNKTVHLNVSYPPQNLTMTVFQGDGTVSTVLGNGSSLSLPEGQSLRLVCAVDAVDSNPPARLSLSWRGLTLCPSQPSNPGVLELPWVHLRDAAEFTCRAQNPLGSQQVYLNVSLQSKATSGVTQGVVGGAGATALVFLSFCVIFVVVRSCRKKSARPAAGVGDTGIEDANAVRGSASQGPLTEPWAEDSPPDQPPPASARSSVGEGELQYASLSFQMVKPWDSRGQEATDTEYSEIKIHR
Protein translocase subunit SecA (Escherichia coli (strain K12)), sequence (P10408 whole entry): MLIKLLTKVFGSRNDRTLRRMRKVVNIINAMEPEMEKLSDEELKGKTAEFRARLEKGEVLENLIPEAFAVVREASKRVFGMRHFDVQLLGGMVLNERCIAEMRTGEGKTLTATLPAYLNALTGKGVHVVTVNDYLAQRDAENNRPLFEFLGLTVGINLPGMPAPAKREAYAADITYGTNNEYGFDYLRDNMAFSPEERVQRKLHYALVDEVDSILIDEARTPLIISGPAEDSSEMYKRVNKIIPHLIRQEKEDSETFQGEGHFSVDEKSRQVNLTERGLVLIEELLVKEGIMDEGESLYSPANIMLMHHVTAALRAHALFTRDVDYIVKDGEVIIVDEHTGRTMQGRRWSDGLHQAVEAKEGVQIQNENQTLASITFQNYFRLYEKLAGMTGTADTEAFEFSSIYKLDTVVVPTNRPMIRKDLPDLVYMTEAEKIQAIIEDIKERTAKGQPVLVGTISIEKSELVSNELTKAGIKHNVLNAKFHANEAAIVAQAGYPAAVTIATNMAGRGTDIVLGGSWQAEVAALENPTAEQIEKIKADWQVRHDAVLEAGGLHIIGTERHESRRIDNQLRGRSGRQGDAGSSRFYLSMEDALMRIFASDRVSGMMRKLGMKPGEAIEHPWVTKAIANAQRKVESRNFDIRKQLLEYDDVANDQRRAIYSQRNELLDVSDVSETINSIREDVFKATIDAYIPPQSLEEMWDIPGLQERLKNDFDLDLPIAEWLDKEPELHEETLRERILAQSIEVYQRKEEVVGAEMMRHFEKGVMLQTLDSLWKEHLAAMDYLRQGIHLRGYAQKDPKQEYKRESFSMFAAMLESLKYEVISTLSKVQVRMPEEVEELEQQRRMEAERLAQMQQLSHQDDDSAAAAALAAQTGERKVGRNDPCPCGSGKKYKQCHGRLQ

Consider `c1nc2c(c(C3CC3)n1)CCN(Cc1ccc3c(c1)OCO3)CC2`, for which the Percent Effect in assay [1] is -2.79%; in assay [2] it was -5.48%; in assay [3] it was 3.53%; in [4], 13.7%; in assay [5], 4.37%; in [6], -0.399%. The Percent Effect in [7] is 7.45%; in assay [8], 8.17%; in [9], 6.25%; in [10], 1.24%; in [11], -2.36%.
`c1cnc(-c2cnc(N3CCSCC3)nc2C2CC2)cn1`: the Percent Effect in assay [1] is -4.23%; in [2], 2.67%; in assay [3], 12.3%; in assay [4], 6.16%; in assay [5] it was -3.94%; in [6], -0.699%. Further, the Percent Effect in [7] is 3.44%; in assay [8], 16%; in assay [9] it was 1.06%; in assay [10], 8.97%; in assay [11] it was -0.826%.
For the molecule `CC(C)C1CN(C(=O)c2nccnc2N)CCS1` (stereo not given), the Percent Effect in [1] is -2.86%; in assay [2] it was 10.4%; in [3], -7.56%; in assay [4], 11%; in assay [5] it was 3.83%; in assay [6] it was -92.4%. The Percent Effect in assay [7] is 6.32%; in assay [8] it was 14.5%; in assay [9], 3.23%; in assay [10] it was 8.64%; in assay [11] it was -9.31%.
As for `Cc1noc(CCCC(=O)NC(C)c2ccccn2)n1` (stereo not given), the Percent Effect in assay [1] is -1.78%; in [2], 18.4%; in [3] it was -1.11%; in assay [4], 2.7%; in assay [5], 3.01%; in assay [6], 2.68%. Further, the Percent Effect is 6.52% in [7]; 3.32% in [8]; 10.3% in assay [9]; 21.9% in assay [10]; -13.2% in assay [11].
For the molecule `O=C(N[C@@H]1CN(Cc2ccccc2)C[C@@H]2CCCO[C@@H]21)C1CC1`, the Percent Effect is 3.31% in assay [1]; 10.7% in assay [2]; 0.707% in assay [3]; 7.92% in assay [4]; -2.32% in assay [5]; -49.3% in [6]. Also, the Percent Effect was 4.96% in assay [7]; -2.02% in assay [8]; 7.29% in assay [9]; 22.5% in assay [10]; -7.85% in [11].
`CCn1c(C)nnc1CN(C)C1CCN(CCc2ccncc2)C1` (stereo not given): the Percent Effect in assay [1] was -2.2%; in assay [2] it was 20.8%; in assay [3], -0.899%; in [4], 1.88%; in assay [5], 1.47%; in assay [6] it was -3.16%. The Percent Effect is 9.62% in assay [7]; 13.3% in assay [8]; 11.4% in assay [9]; 30.6% in [10]; -19.1% in assay [11].
For the molecule `Cc1cc(NC(=O)CN2CCN(c3nccs3)C(C)C2)n(C)n1` (stereo not given), the Percent Effect was -1.17% in assay [1]; -2.7% in assay [2]; -3.28% in [3]; 12% in assay [4]; 0.279% in [5]; 0.924% in [6]. For the same molecule, the Percent Effect in [7] is 4.49%; in [8], -4.36%; in assay [9], 1.98%; in assay [10], 3.66%; in [11], 10.5%.
In the case of `CCOCC1CN(S(C)(=O)=O)Cc2cnn(C)c21` (stereo not given), the Percent Effect is -0.898% in [1]; 16% in assay [2]; -7.73% in assay [3]; 10.1% in assay [4]; 5.79% in assay [5]; -43.9% in assay [6]. Besides, the Percent Effect in assay [7] was 10.8%; in assay [8] it was -2.61%; in assay [9], 4.17%; in assay [10] it was 12.5%; in assay [11], -7.93%.
With `COc1ccc(CN2CCc3ncnc(C4CCOC4)c3CC2)cc1` (stereo not given), the Percent Effect in [1] is -3.47%; in assay [2], 5.33%; in assay [3], -1.49%; in assay [4] it was -6.97%; in assay [5] it was 5.41%; in [6], -40.3%. The Percent Effect was 5.13% in assay [7]; 13.6% in [8]; 0% in assay [9]; 7.5% in assay [10]; -7.3% in assay [11].
In the case of `COc1ccc(OC)c(NC(=O)c2nc3ccccc3n(C)c2=O)c1`, the Percent Effect in assay [1] is 1.79%; in [2], -15.6%; in [3] it was 3.42%; in [4], -2.14%; in assay [5], 0.888%; in assay [6], 3.23%. The Percent Effect in assay [7] is 9.22%; in assay [8], 3.54%; in assay [9], 1.06%; in assay [10], 14.1%; in assay [11], -7.41%.
